LGR2 inh: inhibitors of bursicon-induced LGR2 CRE-luciferase signal, primary screen, cell-based, HEK293, CRE-luciferase reporter, bursicon stimulation; Drosophila bursicon receptor LGR2 (rickets); bursicon-stimulated, 4 h; inhibition, % at 9.99 µM; hit rate 0.35% among 380,000; AID 720647, 2013;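 active = drop in luminescence signal, shown as inhibition above about 50% in the replicate tests, limit read from the data, passing the limit was not always enough; inconclusive = probably only some replicates passing the limit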;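 also: agonist challenge used bursicon conditioned medium at about half maximal strength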
TROY signal inh: inhibitors of TROY-driven NF-kB signaling, primary screen, Q293 LMP1-TROYcd cells, NF-kB luciferase, uHTS; Q293 LMP1-TROYcd NF-kB luciferase reporter, 4 h; hit rate 0.98% among 360,000; inhibition, % at 10 µM;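 active = compounds whose plate-normalised and pattern-corrected inhibition of the luciferase reporter signal at the single screening dose is 50% or more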
TWEAK Fn14 block: inhibitors of TWEAK-Fn14 signaling, primary screen, luciferase reporter cells, uHTS; TWEAK-stimulated Fn14 reporter cells, luciferase luminescence, 8 h; AID 1159606, 2016; hit rate 2% among 360,000; inhibition, % at 10 µM; in the data active = inhibition above about 50%
EBV LMP1 NFkB: EBV LMP1-driven NF-kappaB luciferase reporter inhibitors, primary screen, cell-based, luminescence, single point | hit rate 0.69% among 350,000 | inhibition, % at 12.5 µM | LMP1-induced NF-kappaB luciferase reporter cells; in the data active = inhibition above about 41%; inconclusive = no clear call, values can overlap the other calls
EWS-Fli block: EWS/Fli-driven NR0B1 reporter inhibitors, primary screen, A673 cells, NR0B1 luciferase, luminescence, MLPCN library; viability-normalised; inhibition, % at 12.6 µM; hit rate 0.67% among 350,000;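 active = mean inhibition of at least 50% after viability correction, with every replicate also passing that limit; inconclusive = mean reaches 50% but only one of two replicates passes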;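 also: firefly luciferase signal divided by Alamar Blue viability fluorescence both relative to DMSO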
A number is an active result; 0 = inactive; ? = inconclusive; - = no result given; ! = not active in a repeat. Only some compounds are listed: those with a hit (about 2.6% of all), similar ones and a draw of the others.

SMILES	LGR2 inh	TROY signal inh	TWEAK Fn14 block	EBV LMP1 NFkB	EWS-Fli block
CC(=O)Nc1ccc(S(=O)(=O)N(C)c2ccccc2)cc1	-	0	0	0	-
N#C[C@H]1[C@H](c2ccc(C#CCC3CCCC3)cc2)[C@H](CO)N1C(=O)CN1CCOCC1	0	-	-	-	0
COCC(=O)OC1CCn2c1nc1c2C(=O)C(C)=C(NC(C)=O)C1=O (stereo not drawn)	85.8	54.5	101.3	87.5	0
CC(=O)Nc1ccc(N2C(=O)c3cccc4c(O)ccc(c34)C2=O)cc1	0	0	0	0	0
COC(=O)c1cccc(NC(=O)/C=C/c2ccc([N+](=O)[O-])cc2)c1	0	0	0	0	70
CC(NC(=S)N1CCN(c2ccccc2)CC1)c1ccccc1 (stereo not drawn)	?	0	65	0	0
Cc1ccc(-c2nc(NC(=O)c3nn(C)cc3[N+](=O)[O-])sc2C)cc1	0	0	59.0	0	58.3
COc1ccc2c3c(n(C)c2c1)[C@@H](CO)N(Cc1nccs1)CC31CN(C)C1	0	-	-	-	0
COc1cc2sc3ccc(C#CC4(O)CCCCC4)cc3c(=O)c2cc1OC	94.1	83.9	91.7	0	0
CCS(=O)(=O)Nc1ccc2c(c1)C(=O)N(C)[C@H]1CC[C@H](CC(=O)N3CCOCC3)O[C@@H]1CO2	0	-	-	-	0
COc1cccc(CNc2nc3cc(-c4ccc(C)cc4)sc3c(=O)n2C)c1OC	0	0	0	-	0
COc1ccc(N2Cc3cccc(C(=O)NC(C)CCc4ccco4)c3C2=O)cc1 (stereo not drawn)	0	0	0	46.9	0
C[C@@H]1CN([C@H](C)CO)S(=O)(=O)c2ccc(C3=CCCC3)cc2O[C@@H]1CN(C)C	0	-	-	-	0
CC1C(=O)N(Cc2cn(CCC3OCCCO3)nn2)CCS(=O)(=O)N1Cc1ccc(-c2ccc(Cl)c(Cl)c2)cc1 (stereo not drawn)	0	0	71.0	0	0
COc1cc(NC(=O)CSc2ncnc3c2cnn3Cc2ccccc2)cc(OC)c1	-	0	62	0	-
COc1ccccc1NC(=O)Nc1ccc(Cl)c(S(=O)(=O)Nc2ccccc2OC)c1	0	0	0	0	-
Cc1ccc(N(C(=O)Cn2nnc(-c3ccc(C)o3)n2)C(C(=O)NC2CCCC2)c2ccncc2)cc1 (stereo not drawn)	0	0	56	0	0
COc1cc(SC)ccc1C(=O)Nc1ccc(Br)cn1	-	84.0	97.4	50.9	73.3
O=C(Nc1ccc2c(c1)[C@@H]1C[C@H](CC(=O)N3CCOCC3)O[C@H](CO)[C@@H]1O2)c1cccnc1	0	-	-	-	0
COc1ccc(/C=C2\CN(Cc3ccccc3)C/C(=C\c3ccc(OC)c(O)c3)C2=O)cc1O	0	0	0	86	62
Nc1ncc(Br)cc1S(=O)(=O)Nc1cc(C(F)(F)F)cc(C(F)(F)F)c1	?	56	0	0	-
O=C(O)c1cccc(NC2=C(Cl)C(=O)c3ccccc3C2=O)c1	0	0	59.6	0	0
COC(=O)C1CCN(C(=O)COC(=O)c2ccc(OC)c(S(=O)(=O)N3CCCc4ccccc43)c2)CC1	0	0	51	0	0
O=C1c2cccc3c(O)ccc(c23)C(=O)N1c1ccc(Cl)cc1	0	0	0	60.2	0
C/C=C/c1cnc2c(c1)C(=O)N([C@@H](C)CO)C[C@H](C)[C@H](CN(C)C(=O)Cc1ccccc1)O2	0	-	-	-	0
SMILES	LGR2 inh	TROY signal inh	TWEAK Fn14 block	EBV LMP1 NFkB	EWS-Fli block
O=C(CN1CCOCC1)NCC[C@@H]1CC[C@H](NC(=O)c2ccccc2F)[C@H](CO)O1	0	-	-	-	0
COc1cccc(C(=O)Nc2sc3c(c2C#N)CCN(C(C)=O)C3)c1	0	0	0	0	60
Fc1cccc(Cc2c(-c3ccco3)nc3ccc(Cl)cn23)c1	-	0	54	-	-
C[C@H]1CN([C@@H](C)CO)S(=O)(=O)c2ccc(C3=CCCCC3)cc2O[C@H]1CN(C)C	0	-	-	-	0
c1ccc(COc2cccc(-c3cc4nc(NCCc5ccncc5)ccn4n3)c2)cc1	0	0	61	-	0
CN(C)CC(=O)Nc1ccc2c(c1)[C@H]1C[C@H](CC(=O)N3CCN(C)CC3)O[C@H](CO)[C@H]1O2	0	-	-	-	0
O=C(O)COc1ccc(-c2nccc(-c3ccccn3)n2)cc1	0	0	61	0	53
CN1C(=O)c2cc(NC(=O)NCc3ccccc3)ccc2OC[C@H]2O[C@H](CC(=O)O)CC[C@@H]21	0	-	-	-	0
O=C(NC1CCCCC1)c1noc2c1CCCCC2	0	0	55	0	-
COc1cc(C(=O)NCCOc2cc(C)ccc2C(C)C)cc(OC)c1OC	0	0	62	0	0
Cc1ccc(N/N=C(\C#N)C(N)=S)cc1C	-	57.6	62.2	?	0
O=C(NCC[C@H]1CC[C@H](NS(=O)(=O)c2ccc(Oc3ccccc3)cc2)[C@@H](CO)O1)C1CC1	0	-	-	-	0
O=C(OCc1nc2scc(-c3ccccc3)c2c(=O)[nH]1)c1cc([N+](=O)[O-])ccc1Cl	0	0	63.0	0	0
COc1ccc(OC(=O)N2CCOCC2)cc1	0	0	0	0	0
COc1ccc(NC(=O)Nc2ccc3c(c2)C(=O)N([C@@H](C)CO)C[C@@H](C)[C@H](CN(C)C(=O)Nc2ccc(C(F)(F)F)cc2)OCCCC[C@@H](C)O3)cc1	0	-	-	-	0
Cc1cc(C(=O)N/N=C2\CC(=O)CC(C)(C)C2)c(C)n1-c1ccccc1	0	53	0	0	0
CC1CCN(C(=O)c2ccc(S(=O)(=O)Cc3cccc(F)c3)c([N+](=O)[O-])c2)CC1	0	0	66	0	-
Cc1ccc2nc(-c3ccccn3)[nH]c2c1	82.1	0	79.8	40.7	0
COc1cc(C2Nc3ccccc3C(=O)N2c2ccc3c(c2)OCCO3)ccc1OCC(C)C (stereo not drawn)	-	0	67	0	-
COc1cc2c(cc1NC(=O)Nc1ccc(C)cc1)oc1ccccc12	-	0	0	0	-
CCNC(=O)[C@H]1[C@H](CO)[C@H]2Cn3c(ccc(-c4cccc(F)c4)c3=O)[C@H]2N1C(=O)Cc1cccnc1	0	-	-	-	0
Cn1ncc2c(Nc3cccc(Cl)c3)nc(Nc3cccc(Cl)c3)nc21	0	0	59.5	0	0
CC(C)NC(=O)Nc1ccc2c(c1)CC(=O)N([C@H](C)CO)C[C@H](C)[C@@H](CN(C)S(=O)(=O)c1ccccc1)O2	0	-	-	-	-
CC=Cc1ccc2n(c1=O)C[C@@H]1[C@@H](CO)[C@H](C(=O)NCC3CC3)[C@H]2N1CCC(F)(F)F (mixture of isomers)	0	-	-	-	0
COc1ccc(/C=N/Nc2cc(C)nc3ccc(Br)cc23)cc1	93	0	0	0	0
C[C@@H]1CN([C@H](C)CO)C(=O)c2cccc(NC(=O)CCCCCC(=O)Nc3ccccc3N)c2O[C@@H]1CN(C)Cc1ccc(Oc2ccccc2)cc1	0	-	-	-	0

Screening results from PubChem.
